PHOSPHO1 block – blocks human PHOSPHO1 phosphatase activity; recombinant PHOSPHO1, absorbance phosphatase assay; inhibition, % at 13.3 µM; hit rate 1.1% among 290,000; AID 1565; in the data active = inhibition above about 60%
Target sequence (Q8TCT1 whole entry, looked up): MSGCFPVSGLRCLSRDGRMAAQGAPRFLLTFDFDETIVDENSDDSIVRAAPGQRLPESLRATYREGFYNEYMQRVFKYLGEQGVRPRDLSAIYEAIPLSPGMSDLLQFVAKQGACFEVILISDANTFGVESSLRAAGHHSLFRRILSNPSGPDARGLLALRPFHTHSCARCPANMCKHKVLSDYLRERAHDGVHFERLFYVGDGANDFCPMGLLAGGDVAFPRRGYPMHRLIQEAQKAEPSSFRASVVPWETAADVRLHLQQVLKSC
CTSL1 counter – counter-screen for PFM18AAP inhibitors: inhibitors of F. hepatica cathepsin L1 | AID 1906 | hit rate 0.49% among 300,000 | recombinant F. hepatica cathepsin L1, Z-Leu-Arg-MCA fluorescence | inhibition, % at 5.96 µM;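 active = inhibition above the mean of all tested compounds plus 3 SD, set per screening campaign, cut at about 17% in these data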;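 also: 0% = plate median of test compound wells and 100% = 1 µM Z-Phe-Ala-diazomethylketone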
CendR NRP1 mod – modulators of CendR peptide binding to human neuropilin-1. O14786. FAM-RPARPAR peptide binding to NRP-1, fluorescence polarization. inhibition, % at 25 µM. hit rate 0.85% among 360,000. AID 602438;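 active = inhibition or corrected inhibition above about 18%, plus a signal ratio from 0.5 to 1.5, limit read from the data, passing the limit was not always enough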
HNF4A DNA FP – change in binding of human HNF4 alpha to DNA; HNF4a-FITC DNA binding, fluorescence polarization, 1 h; activity change, % at 10 µM; hit rate 0.3% among 360,000; AID 1224865; in the data active = activity change above about 30%, passing the limit was not always enough
Rpn11 inh – inhibitors of human proteasome Rpn11 | O00487 | human 26S proteasome, Ub4-pepOG fluorescence polarization; 20S core pre-blocked with epoxomicin | inhibition, % at 20 µM | hit rate 0.59% among 360,000 | AID 588493;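 active = inhibition at 20 µM, scaled to each plate's controls, above about 33%, limit read from the data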
Target sequence (O00487 whole entry, looked up): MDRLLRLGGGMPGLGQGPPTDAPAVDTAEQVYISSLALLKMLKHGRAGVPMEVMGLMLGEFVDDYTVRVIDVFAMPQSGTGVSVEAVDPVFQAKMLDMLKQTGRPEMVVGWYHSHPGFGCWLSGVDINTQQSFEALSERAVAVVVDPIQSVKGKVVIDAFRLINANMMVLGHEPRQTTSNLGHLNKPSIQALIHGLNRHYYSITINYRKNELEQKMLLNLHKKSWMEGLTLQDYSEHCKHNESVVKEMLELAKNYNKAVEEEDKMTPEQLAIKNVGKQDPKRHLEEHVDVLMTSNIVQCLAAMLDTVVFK
TPT1 inhibitor – blocks Candida albicans tRNA 2'-phosphotransferase | inhibition, % at 5 µM | AID 1962 | recombinant caTPT1, FP RNA substrate dephosphorylation | hit rate 0.81% among 300,000;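 active = inhibition above the mean of all tested compounds plus 3 SD, set per screening campaign, cut at about 24% in these data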;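 also: plate controls were DMSO alone for no effect and ferristatin control at 100 nM for full effect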
The depositor's hits bear a star; . = no result shown. Rows were chosen to be rich in hits. Some 3.3% of all compounds tested hit in one or more screens of this group.

SMILES	PHOSPHO1 block	CTSL1 counter	CendR NRP1 mod	HNF4A DNA FP	Rpn11 inh	TPT1 inhibitor
CCCCn1nc(C(=O)Nc2cc(S(=O)(=O)N(C)C)ccc2C)c2ccccc2c1=O	-35	11	-5	-4	7	2
CCOc1ccc2nc(NC(=S)N(C)C)sc2c1	91*	-2	4	4	4	0
O=C(CSc1ccc(Cl)cc1)NNC(=O)c1cccnc1	-8	-2	-10	0	-2	0
O=C(CN1CCN(Cc2ccc3c(c2)OCO3)CC1)c1c[nH]c2ccccc12	84*	1	-7	6	2	-2
O=C(Oc1cccc([N+](=O)[O-])c1)c1cc(-c2ccccc2)nc2ccccc12	23	-1	-32	-3	-3	-2
COc1ccc(CN2CC(C(=O)NCCc3ccccc3)CC2=O)cc1 (centres undefined)	-12	17*	-8	0	4	-3
COc1ccc(S(=O)(=O)N(C)[C@H]2C[C@H]3c4cc(N5CCN(C)CC5)ccc4CCN3C(=O)[C@H]2[C@H](C)O)cc1	.	.	-13	1	-4	.
COc1ccc(C2CC(c3cccs3)=NN2C(=O)c2ccccc2)cc1OC (centres undefined)	14	-1	4	-3	-10	-2
O=C(Nc1ccccc1C(=O)N1CCOCC1)c1cc2ccccc2o1	-21	-2	22*	-2	-1	-1
CO/N=C/NC(=O)c1c(OC)ccnc1Oc1ccccc1	30	4	26*	-2	0	2
Nn1cnc2scc(-c3ccco3)c2c1=O	37	1	-3	1	-1	-4
CCOc1ccccc1Nc1nnc(SCC(=O)Nc2cccc(S(=O)(=O)NC3=NCCCCC3)c2)s1	-21	1	0	-1	-104	-3
CCOC(=O)C(Sc1cc(C)nc(N)n1)C(C)=O (centres undefined)	46	-7	-14	-2	-8	-4
N#CCCN1CCN(C(=S)c2ccc(-c3cc(Cl)ccc3Cl)o2)CC1	74*	3	-8	0	10	-4
CC1(NC(=O)CCc2ccccc2)CCN(CCCc2ccccc2)C1=O (centres undefined)	.	.	6	3	1	.
CCC(C)(C)NC(=O)C1CCCN(S(=O)(=O)c2ccc3c(c2)CC(C)N3C(=O)C2CC2)C1 (centres undefined)	63*	-5	-1	2	-3	0
O=Cc1c(Sc2ccccc2)nc2ccccn2c1=O	23	-1	-8	1	-1	-5
Cc1ccccc1N(C(=O)c1ccccn1)C(C(=O)NCc1ccccc1)c1cccnc1 (centres undefined)	40	-2	6	4	-1	2
COc1cccc(C(=O)N/N=C(/c2ccccc2)c2ccccn2)c1	16	-1	-1	-2	-1	0
Cn1c(SCCCC(=O)c2ccccc2)nnc1-c1ccncc1	68*	5	8	0	3	-5
CCOC1OC2C(CO)OC(n3cnc4c(N)ncnc43)C2O1 (centres undefined)	10	-6	2	0	-6	-4
CCCn1c(SCC(=O)Nc2cccnc2Cl)n[nH]c1=O	.	.	3	1	-3	.
Cc1ccc(S(=O)(=O)CCC(=O)c2ccc(F)cc2)cc1	58	43*	16	1	-3	0
O=C(Cn1nc(C(F)F)cc1C(F)F)NNC(=S)Nc1ccc(F)cc1	73*	1	1	0	6	-2
CCOC(=O)c1sc(NC(=O)CSc2nc(C)cc(C)c2C#N)c(C#N)c1C	16	-2	-4	4	8	2
SMILES	PHOSPHO1 block	CTSL1 counter	CendR NRP1 mod	HNF4A DNA FP	Rpn11 inh	TPT1 inhibitor
CCCCC1=CC2=CC(=O)C(C)(OC(=O)CC)C(=O)C2=CN1CC(C)C (centres undefined)	13	-2	4	-2	-2	-11
Cc1cc(C)nc(Sc2ccc([N+](=O)[O-])cc2[N+](=O)[O-])n1	8	6	-5	1	-1	-6
CCOC(=O)CSc1nc2ccc(N)cc2s1	83*	-3	21	-1	2	1
COc1ccc(C(=O)Nc2ccc(Cl)cc2C(=O)N2CCCC(C)C2)cc1 (centres undefined)	12	-1	24*	-1	-5	-7
Cc1ccc(C(=O)n2c(=S)nc3ccccn32)cc1	20	.	.	.	.	.
CC(C)C[C@H]1CN([C@@H](CC(C)C)CN2CCC[C@H]2CN2C(=O)C(=O)NC[C@@H]2Cc2ccc(O)cc2)C(=O)C(=O)N1CC1CCCCCC1	.	.	-22	-1	.	.
CCc1ccc(NC(=O)C(C)OC(=O)CCC(=O)c2cccs2)cc1 (centres undefined)	20	-59	12	-1	-10	-3
C[C@@H]1CN([C@@H](C)CO)C(=O)CCCn2nncc2CO[C@H]1CN(C)C(=O)Nc1ccc(F)cc1	.	.	-1	2	11	.
O=C(COc1ccc(Br)cc1Br)NC(=S)N1CCCc2ccccc21	83*	-1	-3	-1	0	-3
CCOc1ccc2nc(CN3CCN(Cc4ccsc4)C(CCO)C3)ccc2c1 (centres undefined)	-38	-3	3	-4	-3	-2
CCOc1ccc(-c2cc(C(=O)Nc3ccc4c(c3)OCCO4)c3ccccc3n2)cc1	31	1	56*	-2	-2	-6
CCN(CC)C(=O)NC1CCCCCCC1	60*	-4	5	-2	-1	1
Cc1cc(C)cc(NC(=O)C(=O)NCCCN2CCCC2=O)c1	.	0	2	2	1	-3
CCC(C)C(CO)NCCCn1cnc2c(SC)ncnc21 (centres undefined)	.	.	13	2	1	.
O=C(Nc1ccccc1)C1=C(O)CC(c2ccoc2)CC1=Nc1ccccc1 (centres undefined)	6	22*	2	0	2	1
O=C(NCc1ccco1)c1cccc2c1C(=O)c1ccc(N3CCCC3)cc1S2(=O)=O	.	.	-173	52*	.	.
CC(C)[C@H](NC(=O)N1c2ccccc2NC(=O)[C@@H]1C(C)C)C(=O)N[C@H](Cc1ccccc1)C(=O)O	65*	-2	-5	2	-8	-3
CC1CC(C)CN(S(=O)(=O)c2cc3c4c(c2)CCN4C(=O)CC3)C1 (centres undefined)	.	6	25*	-4	-3	0
Cc1ccccc1NC(=O)C1Cc2ccccc2CN1C(=O)c1ccco1 (centres undefined)	28	-1	-8	1	17	1
COCCN1C[C@@H](CO)O[C@@H](n2cnc3c(N(C)C(C)C)ncnc32)C1	.	.	24*	1	0	.
Cc1ccc(-c2cc(=O)c3cc(F)ccc3[nH]2)cc1	4	-1	2	-1	-11	-1
COC1=C(c2ccccc2)C(=O)c2ccccc2C1=O	-11	13	32*	-6	-13	0
CCOc1ccccc1-n1nnnc1SCC(=O)Nc1cc(C)on1	62*	-2	3	4	4	2
O=C(CSc1nncn1-c1ccccc1)Nc1ccc(N2CCOCC2)cc1	87*	-3	13	-5	4	-8

From PubChem BioAssay
